From PubChem BioAssay
Calls of active or inactive are those of the source. Unless noted, how the calls were made is not given here.

Assays:
[1] = A549 cell viability effects, profiling panel, calcein-AM fluorescence, 48 h, basal (AID 1162); details: higher = more signal; further: test concentration not given here
[2] = adipocyte viability effects, profiling panel, cell-based, 3T3-L1 adipocytes, calcein-AM fluorescence, 48 h, basal (AID 1163); details: 3T3-L1 adipocytes viability, higher = more signal; further: test concentration not given here
[3] = HepG2 cell viability effects, profiling panel, calcein-AM fluorescence, 48 h, basal (AID 1164); details: higher = more signal; further: test concentration not given here
[4] = MM1S cell viability effects, profiling panel, calcein-AM fluorescence, 48 h, basal (AID 1165); details: higher = more signal;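 further: viability of MM1S multiple myeloma cells under basal unstimulated conditions; test concentration not given here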
[5] = basal RPMI8226 viability, no added stimulus, profiling panel, cell-based, calcein-AM fluorescence, 48 h, PK04 Diversity Set (AID 1166); details: RPMI8226 myeloma viability, higher = more signal;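 further: cells grown under basal conditions without added stimulus; test concentration not given here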
[6] = basal HepG2 mitochondrial membrane potential changes, profiling panel, cell-based, JC-1 fluorescence, 24 h, 100 nL compound (AID 1167); details: higher = more signal; further: test concentration not given here
[7] = basal 3T3-L1 adipocyte mitochondrial potential changes, profiling panel, cell-based, JC-1 fluorescence, 3T3-L1 adipocytes, 24 h, 100 nL compound (AID 1168); details: JC-1 mitochondrial fluorescence, higher = more signal, called active from +8 up or from −8 down; further: test concentration not given here
[8] = basal RPMI8226 mitochondrial membrane potential changes, profiling panel, cell-based, JC-1 fluorescence, 24 h, 100 nL compound (AID 1169); details: RPMI8226 myeloma, JC-1 mitochondrial potential fluorescence, higher = more signal; further: test concentration not given here
[9] = basal MM1S mitochondrial membrane potential changes, profiling panel, cell-based, JC-1 fluorescence, 24 h, 100 nL compound (AID 1170); details: higher = more signal; further: test concentration not given here
[10] = A549 lung cancer cell viability effects, profiling panel, resazurin fluorescence, 24 h, PK04 Diversity Set (AID 1171); details: higher = more signal, called active from +8 up or from −8 down; further: test concentration not given here
[11] = HepG2 liver cancer cell viability effects, profiling panel, resazurin fluorescence, 24 h, PK04 Diversity Set (AID 1172); details: higher = more signal; further: test concentration not given here
[12] = basal S. cerevisiae growth modulation, no modifier, primary screen, OD600, strain BY4716, 24 h, basal condition (AID 1173); details: OD600, 24 h, higher = more signal, called active from +8 up or from −8 down
[13] = MM1S myeloma cell viability, profiling panel, resazurin fluorescence, basal, 24 h, PK04 Diversity Set (AID 1174); details: higher = more signal, called active from +8 up or from −8 down;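 further: MM1S multiple myeloma cell line; test concentration not given here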
[14] = target: Dihydroorotate dehydrogenase (quinone), mitochondrial (Plasmodium falciparum (isolate 3D7)) (UniProt Q08210); assay: PfDHODH enzyme inhibitors, primary screen, biochemical, C-terminal His tag, absorbance 600 nm (AID 1175); details: DCIP absorbance 600 nm, higher = more signal, called active from +8 up or from −8 down;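 further: recombinant parasite enzyme with a five histidine tag at its C terminus; test concentration not given here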
[15] = P. aeruginosa biofilm formation inhibitors, primary screen, strain PAO1, LB-PBS medium, absorbance 600 nm (AID 1176); further: test concentration not given here; details: P. aeruginosa PAO1 growth/biofilm, A600, 12 h; higher = more signal
[16] = S. cerevisiae RM11-1a growth modifiers, primary screen, strain RM11-1a, OD600, basal, 24 h (AID 1177); details: OD600, 24 h, higher = more signal, called active from +8 up or from −8 down;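 further: cultures grown under basal conditions with no added stressor; test concentration not given here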
[17] = E. coli acrAB mutant growth effects, primary screen, E. coli filamentation inducers, strain DRC39, OD650, 24 h (AID 1178); details: higher = more signal, called active from +8 up or from −8 down;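 further: growth measured as culture turbidity by optical density at 650 nm; test concentration not given here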
[18] = E. coli acrAB mutant growth effects, primary screen, E. coli filamentation inducers, strain DRC39, OD650, 48 h (AID 1179);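 further: screen aims at cell division blockers that make cells filament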; details: E. coli DRC39 delta-acrAB growth, higher = more signal, called active from +8 up or from −8 down
[19] = RPMI8226 myeloma cell viability, profiling panel, resazurin fluorescence, basal, 24 h, PK04 Diversity Set (AID 1180); details: higher = more signal;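 further: RPMI8826 multiple myeloma cell line at 5000 cells per well; test concentration not given here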
[20] = target: E3 ubiquitin-protein ligase XIAP (Homo sapiens) (UniProt P98170); assay: XIAP binders, primary screen, biophysical, small-molecule microarray, fluorescence 635 nm (AID 1181); details: small-molecule microarray binding, higher = more signal;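 further: score merges 667 nm emission and signal to noise over triplicate slides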
E3 ubiquitin-protein ligase XIAP (Homo sapiens), sequence (P98170 whole entry, looked up): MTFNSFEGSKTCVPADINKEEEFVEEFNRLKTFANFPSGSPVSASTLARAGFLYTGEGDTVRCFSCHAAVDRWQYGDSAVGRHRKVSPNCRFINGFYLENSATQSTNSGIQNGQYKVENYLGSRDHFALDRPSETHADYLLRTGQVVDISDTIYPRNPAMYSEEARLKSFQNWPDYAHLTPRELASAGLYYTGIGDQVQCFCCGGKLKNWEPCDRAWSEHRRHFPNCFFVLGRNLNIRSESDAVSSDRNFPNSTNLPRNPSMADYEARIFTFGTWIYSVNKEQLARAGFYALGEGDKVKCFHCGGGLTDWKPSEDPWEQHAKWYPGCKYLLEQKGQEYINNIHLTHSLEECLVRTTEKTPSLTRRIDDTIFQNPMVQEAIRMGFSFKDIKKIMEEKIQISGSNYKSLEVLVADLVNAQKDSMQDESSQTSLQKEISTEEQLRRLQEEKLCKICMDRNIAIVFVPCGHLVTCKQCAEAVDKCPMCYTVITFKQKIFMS

Dihydroorotate dehydrogenase (quinone), mitochondrial (Plasmodium falciparum (isolate 3D7)), sequence (Q08210 whole entry, looked up): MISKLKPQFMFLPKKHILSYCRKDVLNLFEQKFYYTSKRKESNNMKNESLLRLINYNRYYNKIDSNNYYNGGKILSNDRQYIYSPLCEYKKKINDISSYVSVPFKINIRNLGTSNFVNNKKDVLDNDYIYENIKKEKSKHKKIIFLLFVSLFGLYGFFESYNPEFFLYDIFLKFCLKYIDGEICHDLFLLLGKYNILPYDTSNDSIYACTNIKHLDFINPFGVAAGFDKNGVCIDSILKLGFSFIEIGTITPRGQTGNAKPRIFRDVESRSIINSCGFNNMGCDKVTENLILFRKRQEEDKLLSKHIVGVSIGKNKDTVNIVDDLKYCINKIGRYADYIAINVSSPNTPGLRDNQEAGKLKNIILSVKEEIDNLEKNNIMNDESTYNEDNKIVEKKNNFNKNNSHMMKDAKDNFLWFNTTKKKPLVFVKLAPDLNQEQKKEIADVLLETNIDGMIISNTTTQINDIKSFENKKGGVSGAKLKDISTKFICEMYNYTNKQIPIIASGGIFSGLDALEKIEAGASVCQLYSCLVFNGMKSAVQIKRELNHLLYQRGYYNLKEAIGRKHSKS

Compound	z-score [1]	z-score [2]	z-score [3]	z-score [4]	z-score [5]	z-score [6]	z-score [7]	z-score [8]	z-score [9]	z-score [10]	z-score [11]	z-score [12]	z-score [13]	composite z-score [14]	z-score [15]	z-score [16]	z-score [17]	z-score [18]	z-score [19]	composite z-score [20]
O=C1O[C@@H](c2ccccc2)[C@@H](c2ccccc2)N2[C@@H](c3ccc(OCCO)cc3)[C@]3(C(=O)Nc4ccccc43)[C@@H](C(=O)O)[C@H]12	-0.644	0.624	-0.888	0.243	-0.146	-1.36	-0.174 (inactive)	-0.0788	-1.13	0.225 (inactive)	-0.273	-0.624 (inactive)	0.432 (inactive)	-1.09 (inactive)	0.449 (inactive)	-0.66 (inactive)	0.468 (inactive)	-0.513 (inactive)	0.441	-0.0339
COc1cc(OC)c(C(O)C2C=CC3C(=O)N(C)C(=O)C3N2NC(=O)OC(C)(C)C)cc1Br (stereo not given)	0.521	-0.23	0.25	-0.591	0.442	-1.05	-0.0401 (inactive)	0.0442	1.18	-0.503 (inactive)	-1.88	-5.3 (inactive)	-0.652 (inactive)	0.985 (inactive)	0.683 (inactive)	1.18 (inactive)	-0.143 (inactive)	-0.376 (inactive)	-0.34	0.677
CCCCC(O)C1C=CC2C(=O)N(c3ccccc3)C(=O)C2N1Nc1ccc(C(C)C)cc1 (stereo not given)	-0.341	-1.52	1.6	-0.603	-0.216	-1.29	-1.04 (inactive)	-0.749	-0.557	-0.762 (inactive)	-0.741	-0.443 (inactive)	-1.1 (inactive)	0.119 (inactive)	1.14 (inactive)	0.477 (inactive)	-0.622 (inactive)	0.0644 (inactive)	-0.471	0.199
O=C1O[C@H](c2ccccc2)[C@H](c2ccccc2)N2[C@H]1[C@@H](C(=O)Nc1nc3ccccc3s1)[C@]1(C(=O)Nc3ccc(C#CC4(O)CCCCCC4)cc31)[C@H]2c1ccccc1OCCO	-0.744	0.248	-1.54	-3.44	-4.15	-2.82	2.18 (inactive)	-0.951	-1.5	-2.21 (inactive)	0.162	1.49 (inactive)	-3.4 (inactive)	-1.28 (inactive)	3.52 (inactive)	2.74 (inactive)	-0.295 (inactive)	-0.508 (inactive)	-5.13	0.25
C=CCC(OC(C)=O)[C@@H]1[C@@H](N(Cc2cc3ccccc3o2)C(=O)c2ccc(-c3ccccc3)cc2)c2cc(OCCCO)ccc2N1C(=O)c1ccc2ccccc2c1 (stereo not given in full)	0.48	1	0.063	0.532	0.299	1.81	-1.11 (inactive)	0.868	0.32	0.457 (inactive)	-0.98	1.9 (inactive)	0.198 (inactive)	0.396 (inactive)	0.857 (inactive)	0.454 (inactive)	-0.413 (inactive)	-0.787 (inactive)	-0.158	-0.135
CN1C(=O)C2C=CC(C(O)c3cccc4ccccc34)N(N3CCCCC3)C2C1=O (stereo not given)	-0.866	-0.576	-0.776	-1.21	-0.493	-1.79	-1.53 (inactive)	0.776	-0.382	0.294 (inactive)	-0.908	1.51 (inactive)	-1.41 (inactive)	-0.0243 (inactive)	-0.0625 (inactive)	-0.334 (inactive)	-0.619 (inactive)	-0.456 (inactive)	-1.74	0.0077
CC(C)(C)OC(=O)CC[C@]1(C(=O)NCC(O)CO)N=C(c2ccc(OCCCO)cc2)O[C@H]1c1ccccc1 (stereo not given in full)	0.156	0.833	0.135	0.709	0.0887	0.52	-0.24 (inactive)	-0.963	0.437	0.489 (inactive)	0.309	-1.84 (inactive)	1.04 (inactive)	-1.89 (inactive)	0.882 (inactive)	-0.87 (inactive)	1.41 (inactive)	0.419 (inactive)	0.949	-0.0203
COC(=O)[C@@]1(Cc2ccc(OC)cc2)[C@@H]2C(=CC(=O)[C@H]2CC(=O)C(=O)N(C)C)CN1C(=O)c1ccccc1	-1.85	0.271	-1.12	-2.29	-4.37	0.607	-0.283 (inactive)	-0.843	-1.16	-1.34 (inactive)	-1.2	1.61 (inactive)	-2.16 (inactive)	-0.626 (inactive)	2.16 (inactive)	0.625 (inactive)	-0.575 (inactive)	-0.798 (inactive)	-3.26	0.22
COC(=O)c1ccc([C@H](NC(=O)c2ccco2)[C@]2(C)C[C@H]2C2CCCCC2)cc1	-1.13	-1.2	-2.43	-2.65	-3.28	-2.5	-1.02 (inactive)	-0.89	-1.12	-2.55 (inactive)	-2.18	1.23 (inactive)	-0.806 (inactive)	-0.751 (inactive)	0.619 (inactive)	0.158 (inactive)	-0.827 (inactive)	-0.565 (inactive)	-2.26	-0.0668
